# In all, about 370,000 compounds went through this assay and about 1,100 (0.3%) were called active. Inconclusive results (about 1%) are left out. Calls come from the whole dose curve; as a rule, active = well fitted activation curve with a large enough effect; inconclusive = small, poorly fitted or top-dose-only effect; inactive = flat fitted curve, though single readings scatter. The entries come from a sample that favours actives as a whole.
# Molecular target: T1, Relaxin receptor 1, Homo sapiens (UniProt Q9HBX9)
# T1 sequence (whole entry): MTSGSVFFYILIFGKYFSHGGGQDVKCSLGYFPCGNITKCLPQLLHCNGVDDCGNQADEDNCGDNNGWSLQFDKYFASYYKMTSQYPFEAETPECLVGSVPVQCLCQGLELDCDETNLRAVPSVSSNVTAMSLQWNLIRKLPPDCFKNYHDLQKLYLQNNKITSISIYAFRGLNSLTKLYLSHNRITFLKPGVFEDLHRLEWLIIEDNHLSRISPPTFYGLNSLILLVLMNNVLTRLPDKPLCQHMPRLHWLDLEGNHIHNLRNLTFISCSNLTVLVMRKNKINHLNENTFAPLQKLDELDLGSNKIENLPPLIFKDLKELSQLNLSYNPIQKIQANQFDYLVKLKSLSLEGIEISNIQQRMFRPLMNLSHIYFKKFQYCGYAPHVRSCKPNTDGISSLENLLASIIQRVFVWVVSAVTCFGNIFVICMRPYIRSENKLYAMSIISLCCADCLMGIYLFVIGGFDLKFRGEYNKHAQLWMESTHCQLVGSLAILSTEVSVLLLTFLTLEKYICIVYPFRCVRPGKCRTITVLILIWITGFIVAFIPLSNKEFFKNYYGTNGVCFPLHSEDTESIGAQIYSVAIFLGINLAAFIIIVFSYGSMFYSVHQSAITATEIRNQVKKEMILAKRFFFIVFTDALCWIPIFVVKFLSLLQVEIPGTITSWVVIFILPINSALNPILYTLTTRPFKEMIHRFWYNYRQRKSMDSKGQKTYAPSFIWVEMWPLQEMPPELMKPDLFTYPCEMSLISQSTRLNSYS
# Test: qHTS Assay for Agonists of the Relaxin Receptor RXFP1
row,Compound,outcome
1,CCCC[N+](CCCC)(CCCC)CCCC.Nc1ncnc2c1ncn2[C@@H]1O[C@H](COS(=O)(=O)[O-])[C@@H](O)[C@H]1O,active

# — the GenesisPotency data set
